Our source for the inhibition values is PubChem BioAssay AID1962 (The Scripps Research Institute Molecular Screening Center, 2009).

In general, inhibition refers to the drop in the measured response relative to a control, in per cent.

Hit rate of the full screen: of about 300,000 compounds, about 2,500 (0.83%) were called active.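 The calls were made as follows: active = inhibition above the mean of all tested compounds plus 3 SD, set per screening campaign (cut at about 24% in these data); inactive = the rest.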 Many of the other results were omitted from the sample, so actives are more common in it than they were.

For the experiment, the system named is tRNA 2'-phosphotransferase TPT1 (Candida albicans SC5314). Description: Candida albicans TPT1 enzyme inhibitors, primary screen, biochemical, fluorescence polarization (AID 1962).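 Also: plate controls were DMSO alone for no effect and ferristatin control at 100 nM for full effect.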 To be noted: recombinant caTPT1, FP RNA substrate dephosphorylation; at 5 µM; active compounds read high. In general terms: Polarisation of emitted light reports the rotation of a fluorescent probe.
With `CN1/C(=C\C(=O)c2oc3ccccc3c2N)C(C)(C)c2ccccc21`, the inhibition was 2.22% (inactive).
The figure for `O=C(c1cc(-c2ccc(F)cc2)on1)N1CCN(c2ccc(F)cc2)CC1` is -5.93% (inactive).
In the case of `CCC(c1nnnn1Cc1ccco1)N(Cc1cc2cc(OC)ccc2[nH]c1=O)C1CCCCC1` (configuration not stated), the inhibition is 38.4% (active).
As for `O=C(CSc1nnc(Nc2ccccc2)s1)Nc1cccnc1Cl`, the figure is -0.7% (inactive).
As for `COc1ccc(OCCCn2cccc2/C=C2/C(=N)N3OC(C)=CC3=NC2=O)cc1`, the figure is 0.42% (inactive); as for `Cc1ccc(Oc2nc3ccccc3n3c(C)nnc23)cc1`, -2.63% (inactive); as for `CCOc1ccc(/C=C2\SC(=S)N(NC(=O)c3ccncc3)C2=O)cc1OC`, 33.7% (active).
As for `CCc1nn(CCCC(=O)NC(C)c2ccccc2)c(=O)c2cc3occc3n12` (configuration not stated), the figure is -2.3% (inactive); as for `COc1cc(/C=C2\C(=N)N3N=C(CC(=O)N4CCOCC4)SC3=NC2=O)cc(OC)c1OC`, 1.57% (inactive); as for `O=C(c1cc(C(=O)N2CCN(c3ccc(F)cc3)CC2)cc([N+](=O)[O-])c1)N1CCN(c2ccc(F)cc2)CC1`, -4.38% (inactive).
Regarding `CCCC1C(=O)N2C(N(C)C)=Nc3ccc(C)cc3N2C1=O` (configuration not stated), the inhibition was 2.58% (inactive).
As for `Cc1c(CC(=O)N2CCN(C(=O)C3COc4ccccc4O3)CC2)c(=O)oc2c(O)c(O)ccc12` (configuration not stated), the inhibition was 51% (active).
Turning to `Cc1ccc(-n2c(C)cc(/C=N/Nc3ccc([N+](=O)[O-])cn3)c2C)c(C)c1`, the inhibition is 66.7% (active).
As for `Oc1ccc(/C=N/Nc2nc(-c3ccccc3F)nc3ccccc23)c(O)c1`, the figure is 24.8% (active).
As for `CCN1C(=O)N[C@@H](c2ccccc2)[C@H](C(C)=O)[C@H]1C`, the figure is 1.78% (inactive); as for `COc1ccc(N2CC(C)Cn3c2nc2c3c(=O)n(Cc3ccccc3F)c(=O)n2C)c(OC)c1` (configuration not stated), 1.36% (inactive); as for `Cc1ccc(N=Cc2c(O)cc(C)oc2=O)c(C)c1`, 9.41% (inactive).
For `CC(C)C[C@@H](N)c1nnc(SCC(=O)c2ccc(Cl)cc2)o1`, the inhibition was 3.05% (inactive).
As for `Cc1cccc(C2=N/C(=C/c3cccs3)C(=O)O2)c1`, the figure is -1.73% (inactive).
`CCOC(=O)c1sc(=NC(=O)c2ccc(Br)cc2)n(C)c1C`: the inhibition was -2.11% (inactive).
As for `CCOC(=O)c1cc(NC(=O)c2cccnc2)ccn1`, the figure is -2.33% (inactive).
Turning to `COc1cc(/C=C(\C#N)c2nc3ccccc3[nH]2)ccc1O`, the inhibition is 96.4% (active).
As for `CCOC(=O)c1sc(=S)n2c1[nH]c(=O)c1ccc(C(=O)OC)cc12`, the figure is -1.57% (inactive).
The figure for `O=[N+]([O-])c1ccc(N2CCN(c3ccc(O)cc3)CC2)c(Cl)c1` is 1.48% (inactive); for `O=S1(=O)CCO[C@H]2Cc3ccccc3[C@H]2N1Cc1ccccc1` it is 3.47% (inactive); for `S=C(NC1CCCCC1)NN1CCOCC1` it is -1.16% (inactive).
The figure for `COc1ccc(NC(=O)CN(C)C(=O)c2ccc(COc3ccccc3)o2)cc1` is 1.15% (inactive).
For the compound `CCOC(=O)c1c(CC(C)C)csc1/N=C/C1=C(O)CCCC1=O`, the inhibition was 98.3% (active).
The figure for `O=C(NC(Cc1ccc(O)cc1)C(=O)O)/C(=C/c1ccccc1)NC(=O)c1ccccc1` (configuration not stated) is -2.71% (inactive); for `COc1cccc(C2CC(c3cccs3)=NN2C(=O)CSC2=NCCS2)c1OC` (configuration not stated) it is -2.93% (inactive).
In the case of `Cc1ccc(CNC(=O)c2cc(-c3ccccc3C)n(CC3CC(c4cccc([N+](=O)[O-])c4)=NO3)n2)cc1` (configuration not stated), the inhibition is -1.39% (inactive).
Regarding `O=S(=O)(c1cccc(-c2nnc(SC(F)F)n2-c2ccccc2)c1)N1CCCCC1`, the inhibition is -5.49% (inactive).
`Cc1ccccc1OCCOc1ccc([N+](=O)[O-])cc1/C=N/n1cnnc1`: the inhibition was 2.12% (inactive).
Consider `COC(=O)Cc1[nH]n(-c2nc3ccccc3s2)c(=O)c1C(C)=Nc1ccc(OC)cc1`, for which the inhibition was 1.09% (inactive).
As for `O=C(O)CCCC(=O)Nc1ccc(Oc2cccc(C(F)(F)F)c2)nc1`, the figure is -1.11% (inactive); as for `N#C/C(C(=O)N1CCOCC1)=C1/SC(Cc2ccc(F)cc2)C(=O)N1c1ccccc1` (configuration not stated), 19.8% (inactive); as for `Cc1nn(-c2ccccc2)c(C)c1NC(=O)COc1ccc(Cl)cc1Cl`, -4.09% (inactive).
The figure for `Cc1cc(C)nc(NNC2=CC(=O)CC(C)(C)C2)n1` is -0.26% (inactive).
Turning to `Cc1cc(C)nc(N/N=C/c2ccncc2)n1`, the inhibition is 3.38% (inactive).
On to `CC(=O)N1CCN(C(=O)c2cc(-c3ccc(C)o3)nc3ccccc23)CC1`, for which the inhibition is -4.79% (inactive).
On to `O=C1Nc2cc(C(=O)N3CCN(c4ccc(F)cc4)CC3)ccc2NC1CSCc1cccc(F)c1` (configuration not stated), for which the inhibition is 134% (active).
Take `CC(=O)c1ccc(N2C(=NC(=O)C(C)C)SC3CS(=O)(=O)CC32)cc1` (configuration not stated): the inhibition was -0.98% (inactive).
As for `Cc1nc2ccccc2cc1C(=O)N/N=C/c1ccc([N+](=O)[O-])cc1`, the figure is 1.45% (inactive); as for `O=C(/C(=C/c1cccc(Cl)c1)c1nc2ccccc2[nH]1)c1ccccc1`, 6.55% (inactive).
On to `N#C/C(=C/c1ccc(N2CCCCC2)o1)C(=O)NCCc1c[nH]c2ccccc12`, for which the inhibition is 178% (active).
As for `Cc1ccc(S(=O)(=O)N2CCN=C2SCc2c(F)cccc2Cl)cc1`, the figure is -3.87% (inactive).
As for `O=C(CN1C(=O)NC2(CCCCC2)C1=O)NCCc1c[nH]c2ccccc12`, the figure is -3.99% (inactive); as for `O=c1[nH]nc(SCCS(=O)(=O)c2ccc(F)cc2)n1-c1ccccc1C(F)(F)F`, -4.89% (inactive); as for `O=C(Nc1ccccc1N1CCCC1)c1ccc(F)c(S(=O)(=O)N2CCOCC2)c1`, 0.87% (inactive).
Turning to `COc1ccc(CN(C)C(=S)Nc2ccc(Cl)cc2Cl)cc1`, the inhibition was -3.43% (inactive).
For the compound `O=C1NC(=O)C2C1C(c1ccc([N+](=O)[O-])cc1)=NN2Cc1ccccc1` (configuration not stated), the inhibition was 32.4% (active).
With `COc1ccc2cc(C(=O)C3CCCN(C(=O)c4sc(C)nc4C)C3)ccc2c1` (configuration not stated), the inhibition is -0.57% (inactive).
The figure for `CCOCCn1[nH]c2ccccc2c1=O` is -0.9% (inactive); for `CCn1c(-c2cc(OC)ccc2OC)csc1=Nc1c(C)n(C)n(-c2ccccc2)c1=O` it is -1.13% (inactive).
The figure for `Cc1cc(O)c(C(=O)/C=C/c2c(F)c(F)c(F)c(F)c2F)c(=O)o1` is 44.1% (active); for `O=S(=O)(c1cccc(Cn2nnc(-c3ccc(F)cc3)n2)c1)N1CCOCC1` it is 0.07% (inactive); for `CCOC(=O)Nc1ccc2c(c1)N(C(=O)CCCl)c1ccccc1[S@]2=O` it is 1.44% (inactive).
Take `NC(=O)c1c(NC(=O)c2ccccc2)sc2c1CCCC2`: the inhibition is 1.25% (inactive).
The figure for `O=C(Nc1ccc(S(=O)(=O)Nc2nccs2)cc1)c1cc(=O)[nH]c2ccccc12` is 11.7% (inactive); for `Cc1ccc2nc(-c3ccncc3)cc(C(=O)Nc3ccncc3)c2c1` it is -2.29% (inactive).
The figure for `CCOC(=O)c1ccccc1CN1C(=O)c2ccccc2S1(=O)=O` is -6.64% (inactive).
As for `Cc1cccc(NC(=O)c2cccc(S(=O)(=O)N3CCCC3)c2)n1`, the figure is -1.41% (inactive).
Consider `CN(C)c1ccnc2sc(C(=O)c3ccccc3)c(N)c12`, for which the inhibition is 2.61% (inactive).
The figure for `COc1ccc(C(CCN(Cc2ccc(OC)c(OC)c2)C(=O)CCl)c2ccccc2)cc1` (configuration not stated) is 2.12% (inactive); for `CC(C)CCN1CCN=C1N(C)C` it is 0.11% (inactive); for `CC(=O)N/C(=C/c1ccc(Cl)cc1)C(=O)NCCc1c[nH]c2ccccc12` it is -3.35% (inactive).
As for `COCCCn1c(-c2cccs2)nc2nc3ccccc3nc21`, the figure is -0.91% (inactive); as for `N#C/C=C(/c1ccc(F)cc1)N1CCOCC1`, -0.18% (inactive).
As for `CC(C)(C)c1ccc(/C=C2\Oc3c(ccc(O)c3CN3CCN(CCO)CC3)C2=O)cc1`, the figure is 33.2% (active); as for `COc1ccc(Br)cc1/C=N/n1c(C)nnc1C`, -0.28% (inactive).
As to `COc1cc2c(cc1O)[C@H](Cc1ccc(Oc3cc(C[C@@H]4NCCc5cc(OC)c(O)cc54)ccc3O)cc1)NCC2`, the inhibition was 30% (active).
For `Cc1c(Cl)c([N+](=O)[O-])nn1Cc1ccc(C(=O)N/N=C\c2cc(Cl)ccc2O)o1`, the inhibition is 1.45% (inactive).
As for `COc1ccc(Cn2c(=O)cc(C)[nH]c2=S)cc1`, the figure is -2.44% (inactive).
With `COc1ccccc1C1CC(=O)n2c(nc(-c3ccccc3)c2-c2ccccc2)S1` (configuration not stated), the inhibition was -2.44% (inactive).
As for `C#CCOc1ccc(/C=C2/C(=O)NN(c3ccccc3)C2=O)cc1OC`, the figure is 0.28% (inactive).
As for `COc1cc(/C=C2/SC(=S)N(Cc3ccccc3)C2=O)cc(OC)c1O`, the figure is 89.8% (active).
For the compound `CCOc1ccc(-n2c(O)c(/C=N/c3ccnn3Cc3ccncc3)c3ccccc3c2=O)cc1`, the inhibition is 44.3% (active).
For the compound `Cc1c(CC(=O)NCCCCCC(=O)O)c(=O)oc2cc3occ(-c4ccccc4)c3cc12`, the inhibition is -0.72% (inactive).
The figure for `COc1ccc(S(=O)(=O)NCC2CCCN(C(=O)c3occc3C)C2)cc1` (configuration not stated) is -4.48% (inactive); for `CCc1ccc(Nc2n[n+](-c3ccccc3)c(-c3cccc(Cl)c3Cl)s2)cc1` it is -1.82% (inactive).
For `CCN(CC)c1ccc(/C=N/Nc2nc(C)cc(C)n2)c(O)c1`, the inhibition is 25.2% (active).
The figure for `O=C(NCCCCCCNC(=O)NCc1ccco1)NCc1ccco1` is -3.7% (inactive); for `O=C(CC12CC3CC(CC(C3)C1)C2)Nc1ccc2c(c1)COC2=O` it is -3.75% (inactive).
The figure for `CCCCCCc1ccc(O)cc1O` is 2.21% (inactive).
The figure for `O=S(=O)(Nc1ccccc1)c1ccc(NS(=O)(=O)c2cccs2)cc1` is 3.09% (inactive); for `Cc1cc(C)c(/C=C2\C(=O)Nc3ccccc32)[nH]1` it is 101% (active); for `Cc1ccccc1OC/C(O)=C(\C#N)c1nc2ccccc2[nH]1` it is 2.58% (inactive).
Consider `CCC(C)Sc1nc(C)nc2c1c(=O)n(C)c(=O)n2C` (configuration not stated), for which the inhibition was -1.63% (inactive).
The figure for `CCOC(=O)NC(=O)/C(C#N)=C\c1ccccc1` is -1.78% (inactive).
As for `O=C1Nc2ccccc2/C1=C/c1ccnc2ccccc12`, the figure is -1.13% (inactive).
The figure for `C/[N+]([O-])=C\c1ccc([N+](=O)[O-])o1` is -5.74% (inactive); for `O=C(CN1C(=O)c2ccccc2C1=O)NCc1ccc(C(=O)O)cc1` it is 36.6% (active).
